Source: article PMC4336329 (PLoS ONE, 2015)
The whole screen tested about 310,000 compounds, of which about 14,000 (4.5%) showed an effect of 50% or more. The effect is printed as a negative number. This excerpt belongs to a sample that is enriched for strong results.

These molecules were tested against human ether-à-go-go-related gene (hERG) potassium channel (human, UniProt Q12809) (assay: primary screen, population patch clamp on CHO cells stably expressing hERG; higher = less effect of the substance).
Chain of human ether-à-go-go-related gene (hERG) potassium channel (Q12809 whole entry, looked up): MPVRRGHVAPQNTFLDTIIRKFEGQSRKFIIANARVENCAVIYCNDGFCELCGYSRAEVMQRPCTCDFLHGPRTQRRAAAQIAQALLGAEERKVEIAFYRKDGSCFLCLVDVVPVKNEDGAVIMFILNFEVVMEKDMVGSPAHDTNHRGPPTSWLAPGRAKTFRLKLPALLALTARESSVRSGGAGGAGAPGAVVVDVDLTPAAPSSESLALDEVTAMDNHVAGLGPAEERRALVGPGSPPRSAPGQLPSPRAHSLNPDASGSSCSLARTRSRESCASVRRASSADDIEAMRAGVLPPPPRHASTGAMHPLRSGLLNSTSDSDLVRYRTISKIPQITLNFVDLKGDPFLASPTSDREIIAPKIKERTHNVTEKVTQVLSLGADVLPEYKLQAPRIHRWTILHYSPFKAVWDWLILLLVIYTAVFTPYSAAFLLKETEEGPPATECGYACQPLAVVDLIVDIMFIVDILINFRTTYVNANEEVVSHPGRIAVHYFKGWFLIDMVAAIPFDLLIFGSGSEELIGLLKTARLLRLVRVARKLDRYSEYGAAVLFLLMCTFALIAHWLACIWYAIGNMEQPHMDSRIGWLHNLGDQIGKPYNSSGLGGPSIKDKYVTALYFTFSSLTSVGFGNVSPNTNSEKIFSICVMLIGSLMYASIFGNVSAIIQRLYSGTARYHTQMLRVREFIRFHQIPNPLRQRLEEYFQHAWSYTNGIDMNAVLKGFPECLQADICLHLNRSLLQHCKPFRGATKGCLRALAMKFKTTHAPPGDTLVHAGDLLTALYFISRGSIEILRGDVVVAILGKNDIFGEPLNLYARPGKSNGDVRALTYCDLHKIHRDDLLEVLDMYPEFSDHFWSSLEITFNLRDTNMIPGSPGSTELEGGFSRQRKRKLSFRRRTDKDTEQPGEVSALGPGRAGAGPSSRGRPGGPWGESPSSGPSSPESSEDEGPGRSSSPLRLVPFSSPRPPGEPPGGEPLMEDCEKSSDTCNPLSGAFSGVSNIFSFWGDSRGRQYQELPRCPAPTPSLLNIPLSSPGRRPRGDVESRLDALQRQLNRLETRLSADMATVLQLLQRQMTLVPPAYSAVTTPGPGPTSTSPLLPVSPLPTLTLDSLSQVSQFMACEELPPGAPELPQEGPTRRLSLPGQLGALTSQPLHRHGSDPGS
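Also: peak tail current of the secondary pulse compared with the same well before compound.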

Row | SMILES | hERG current change (%, negative = inhibition) at 10uM [%]
1 | CCOC(=O)c1sc2nc(CC(=O)OC)nc(NCc3ccc(Cl)cc3)c2c1C | -7.35
2 | Fc1ccc(CNC(=S)Nc2ccc(OC(F)F)cc2)cc1 | -20.6
3 | Cl.O=C(c1cc2ccccc2o1)N1CCN(Cc2ccccc2)CC1 | -32.6
4 | C/C(=N\NC(=S)Nc1ccc(F)cc1)C1CC1 | -26.7
5 | Cc1ccc(C)c(Cn2c(CN(C)Cc3ccccc3)nc3c2c(=O)n(C)c(=O)n3C)c1 | -51.3
6 | Cc1ccc(-n2c(CSc3nc(C)cc(C)n3)nnc2SCC(=O)N2CCCC2)cc1 | -8.81
7 | O=C(NCc1ccc(F)cc1)c1cccnc1C(=O)O | 13.5
8 | CSc1nnc(SCC#N)s1 | 8.95
9 | Cn1c(SCC(N)=O)nnc1C1CCN(S(=O)(=O)c2ccccc2C(F)(F)F)CC1 | 13.3
10 | CN(C)CCNc1nc2c(c(=O)[nH]c(=O)n2C)n1CC(O)COc1ccc(Cl)cc1 (stereo not shown) | -20
11 | CC(/C=N/Nc1ccc2nncn2n1)=C\c1ccccc1 | -51.8
12 | Cn1c(SCc2nc(-c3ccc(Cl)cc3)no2)nnc1-c1ccccc1 | -22.5
13 | O=C(c1cccc([N+](=O)[O-])c1)N1CCN(C/C=C/c2ccccc2)CC1 | -65.9
14 | CCOc1ccc(S(=O)(=O)N2CCN(C(=O)c3cccnc3)CC2)cc1 | -29.3
15 | COc1ccccc1C(CNC(=O)c1cc(S(=O)(=O)N2CCOCC2)ccc1C)N1CCCC1 (stereo not shown) | 2.53
16 | CN1CCN(Cc2nc3cc(NC(=O)COc4ccc([N+](=O)[O-])cc4)ccc3n2C)CC1 | 9.29
17 | O=C(Nc1ccc(OC(F)F)cc1)c1cc(S(=O)(=O)N2CCOCC2)ccc1F | -31.3
18 | COc1cccc(NC(=S)N(CCCN2CCCC2)Cc2ccco2)c1 | -46.3
19 | CCOC(=O)C1=C(c2ccccc2)Nc2ncnn2C1c1ccccn1 (stereo not shown) | 13.6
20 | CCCCCCC[n+]1ccc(-c2cc[n+](CCCCCCC)cc2)cc1.[I-] | 9.12
21 | COc1ccc(N2CCN(C(=O)CCc3c[nH]c4ccccc34)CC2)cc1 | -10.2
22 | CCOc1ccc(N2C(=O)C3ON(c4ccccc4)C(c4cccs4)C3C2=O)cc1 (stereo not shown) | 7.35
